{
  "source": "PubChem BioAssay (NCATS)",
  "note": "Where “and” joins values, the source holds several entries; their conditions need not be identical. Identical values can stand only once. Results filed as inconclusive are left out. Entries that show only a call come without a potency. Calls of active or inactive are those of the source. Calls come from the whole dose curve; as a rule, active = well fitted cell-killing curve with a large enough effect; inconclusive = small, poorly fitted or top-dose-only effect; inactive = flat fitted curve, though single readings scatter. Potency is the fitted concentration of half-maximal effect.",
  "data": [
    {"experiment": "Cell Viability - LYMP2-016 (AID 984); note: nearly all actives have a fitted effect of over 55% in size", "settings": "LYMP2-016 lymphoblastoid cell viability, qHTS; series mostly up to 92.2 µM", "from_the_text": "NIH Chemical Genomics Center [NCGC]\nNIH Molecular Libraries Screening Centers Network [MLSCN]\nNational Institutes of Environmental Health Sciences [NIEHS]\nNational Toxicology Program [NTP]\nWe have developed a 1536-well cell-based assay for quantitative high throughput screening (qHTS) against a number of cell lines to determine in vitro cytotoxicity of small molecules. This particular assay uses a human lymphoblastoid cell line (LYMP2-016) purchased from Coriell Institute for Medical Research.\nNCGC Assay Protocol Summary:\nThe CellTiter-Glo luminescent cell viability assay (Promega) is a homogeneous method to measure the number of viable cells in culture. The end point readout of this assay is based on quantitation of intracellular ATP, an indicator of metabolic activity, using the luciferase reaction. Luciferase catalyzes the oxidation of beetle Luciferin to oxyluciferin and light in the presence of ATP. The luminescent signal is proportional to amount of ATP present.\nUsing the CellTiter-Glo luminescent cell viability assay, the amount of cellular ATP was measured in the lymphoblastoid cell line with complete culture medium following compound treatment for 24 hours. The assay was performed in opaque white Kalypsys 1536-well plates. In the screen, tetraoctylammonium bromide was used as positive control. Library compounds were measured for their ability to cause acute toxicity in the cell line, as reflected by a decrease in intracellular ATP levels, in a concentration-dependent manner. […] AC50 values were determined from concentration-response data modeled with the standard Hill equation.\nqHTS protocol for CellTiter Glo lymphoblastoid cellular assay\n[Step] [Parameter] [Value] [Description]\n1. Reagent; 5 uL; 2500 lymphoblastoid cells/well\n2. Time; 5 hr; 37 C incubation\n4. Controls; 23 nL; Tetraoctylammonium bromide 6.4pM to 92 uM\n5. Time; 24 hr; 37 C incubation\n6. Reagent; 5 uL; CellTiter Glo reagent\n7. Time; 30 min; Room Temperature\n8. Detection; Luminescence; Viewlux plate reader\nKeywords: cell viability, cytotoxicity, lymphoblastoid cell line, luminescence, NTPHTS, NTPHTS_NCGC, NIEHS, DSSTox, MLSMR, MLSCN, NIH Roadmap, qHTS, NCGC", "values": [
      {"compound": "O=CC=O", "Potency": "inactive"},
      {"compound": "Oc1cc(Cl)c(Cl)cc1Cl", "Potency": "inactive"},
      {"compound": "CCOC(=O)c1ccccc1C(=O)OCC", "Potency": "inactive"},
      {"compound": "O=[N+]([O-])c1ccccc1", "Potency": "inactive"},
      {"compound": "O=C1C2CC=CCC2C(=O)N1SC(Cl)(Cl)Cl", "note": "(stereo not drawn)", "Potency": "5.01 µM (active) and 7.94 µM (active)"},
      {"compound": "CC(C)Nc1ccc(Nc2ccccc2)cc1", "Potency": "31.6 µM (active)"},
      {"compound": "C[C@]12CCC(=O)C[C@@H]1CC[C@@H]1[C@@H]2CC[C@]2(C)[C@@H](O)CC[C@@H]12", "Potency": "inactive"},
      {"compound": "ClCC1CO1", "note": "(stereo not drawn)", "Potency": "inactive"},
      {"compound": "C[C@H]1CCC[C@H](O)CCCCCc2cc(O)cc(O)c2C(=O)O1", "Potency": "inactive"},
      {"compound": "Clc1ccccc1Cl", "Potency": "inactive"},
      {"compound": "CCCCCl", "Potency": "inactive"},
      {"compound": "COC1=CC(=O)O[C@@H](/C=C/c2ccccc2)C1", "Potency": "inactive"},
      {"compound": "NNC(N)=O", "Potency": "inactive"},
      {"compound": "[O]=[Cr](=[O])([OH])[O][Cr](=[O])(=[O])[OH]", "Potency": "10 µM (active) and 12.6 µM (active)"},
      {"compound": "O=C1C=CC(=O)C=C1", "Potency": "inactive"},
      {"compound": "S=C=S", "Potency": "inactive"},
      {"compound": "O=C(O)C(Cl)(Cl)Cl", "Potency": "inactive"},
      {"compound": "C=CCN=C=S", "Potency": "inactive"},
      {"compound": "COc1ccc2c(c1OC)C(=O)OC2C1c2cc3c(cc2CCN1C)OCO3", "note": "(stereo not drawn)", "Potency": "inactive"},
      {"compound": "[O]=[Cd]", "Potency": "inactive"},
      {"compound": "O=[N+]([O-])c1ccc(F)c([N+](=O)[O-])c1", "Potency": "inactive"},
      {"compound": "ClC(Cl)(Cl)Cl", "Potency": "inactive"},
      {"compound": "O=C/C=C/c1ccccc1", "Potency": "inactive"},
      {"compound": "CC(C)CCON=O", "Potency": "inactive"},
      {"compound": "ClC=C(Cl)Cl", "Potency": "inactive"},
      {"compound": "O=C1CCO1", "Potency": "inactive"},
      {"compound": "CCCCCCCCOC(=O)c1ccccc1C(=O)OCCCCCCCC", "Potency": "inactive"},
      {"compound": "O=Cc1ccco1", "Potency": "inactive"}
    ]}
  ]
}
